Only some compounds are listed: those with a hit (about 11% of all), similar ones and a draw of the others.
ALDH1A1 block = inhibitors of human aldehyde dehydrogenase 1A1; Potency, µM (doses to about 75.3 µM), usual class: inhibitors; Purified ALDH1A1, NADH fluorescence, propionaldehyde substrate; 220,000 compounds, 7.3% hits; P00352; active = well fitted inhibition curve with a large enough effect, not every such curve was filed as active; inconclusive = small, poorly fitted or top-dose-only effect, or another doubt; inactive = no such curve, though single readings can be large or run the other way
IMPase inh = cell-permeable inhibitors of inositol monophosphatase (IMPase); P97697; CHO-M1 cells, IP1 accumulation, HTRF TR-FRET ratio; inhibition (IP1 accumulation), % at 46.1 µM; 120,000 tested, under 10 active; AID 901; active = well fitted curve in the direction sought with a large enough effect in the signal ratio, not every such curve was filed as active; inconclusive = small, poorly fitted or top-dose-only effect, or a change in a side signal; inactive = no such curve, though single readings can be large or run the other way; the % refers to the signal ratio;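 also: cells stimulated with carbachol in lithium chloride buffer; higher means more IMPase inhibition seen as more IP1 and lower FRET ratio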
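Seeded CHO-M1 cells were dosed with compound at up to 46 uM, stimulated with carbachol for 30 min, then lysed in IP-One detection reagents. Higher IP1 lowers the TR-FRET signal.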
PNC inhibitor = inhibitors of perinucleolar compartment assembly; AID 2417; 140,000 compounds, 3.1% hits; PC3M PTB-GFP, PNC prevalence imaging, 16 h; hits give low values; activity change (PNC), negative = inhibition, % at 10 µM;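 active = readout at or below -70, meaning at least 70% loss of cells showing the perinucleolar compartment, a nuclear body marking cancer cells; inconclusive = readout between -30 and a set limit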
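Compounds are pinned in duplicate onto adhered PC3M cells stably expressing GFP-tagged PTB and incubated 16 h at 37 C. Cells are then fixed, nuclei stained with Hoechst, and PNC-positive cells counted.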
HPGD inh = blocks human HPGD enzyme activity; AID 894; 150,000 compounds, 4.3% hits; Potency, µM, actives largely listed as inhibitors; purified HPGD, NADH fluorescence kinetic, PGE2 substrate; active = well fitted inhibition curve with a large enough effect, not every such curve was filed as active; inconclusive = small, poorly fitted or top-dose-only effect, or another doubt; inactive = no such curve, though single readings can be large or run the other way
Target sequence (P15428 whole entry, looked up): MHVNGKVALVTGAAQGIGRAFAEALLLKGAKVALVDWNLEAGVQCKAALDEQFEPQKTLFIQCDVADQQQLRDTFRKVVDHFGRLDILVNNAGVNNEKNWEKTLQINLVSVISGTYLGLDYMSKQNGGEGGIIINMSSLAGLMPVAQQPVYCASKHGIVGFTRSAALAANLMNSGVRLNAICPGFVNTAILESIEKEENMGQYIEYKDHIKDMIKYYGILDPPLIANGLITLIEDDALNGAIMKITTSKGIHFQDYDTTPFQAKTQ
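NADH formation kinetics: reaction with 30 uM PGE2 and 1 mM NAD+ (final), 20 nM enzyme, Tris-HCl pH 8 with Tween 20, after 15 min compound preincubation at room temperature. Fluorescence change, last versus first of five reads.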
IMPase Li cell = cell-permeable IMPase inhibitors with lithium potentiation | 210,000 compounds, 0.35% hits | CHO-M1 cells, IP1 TR-FRET (IP-One), carbachol + lithium | Potency, µM (series often up to 59.4 µM), actives largely listed as inhibitors;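 also: IP1 builds up when IMPase is blocked and the TR-FRET signal falls; nearly all actives have a fitted effect of over 50% in size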
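Steps: plate 2000 CHO-M1 cells per well and culture 16–30 h; add compound and lithium; incubate 30 min, 37C; add d2-IP1 tracer and Eu cryptate anti-IP1 antibody in lysis buffer; read after 10 min at room temperature.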
NPSR antagonist = antagonists of human neuropeptide S receptor cAMP signaling. Potency, µM (titrated, usually from 38.3 µM), hits mostly inhibitors. 220,000 compounds, 1% hits. CHO-NPSR cells, cAMP TR-FRET, antagonist mode. AID 1461. Q6W5P4; also: nearly all actives have a fitted effect of over 50% in size
Target sequence (Q6W5P4 whole entry, looked up): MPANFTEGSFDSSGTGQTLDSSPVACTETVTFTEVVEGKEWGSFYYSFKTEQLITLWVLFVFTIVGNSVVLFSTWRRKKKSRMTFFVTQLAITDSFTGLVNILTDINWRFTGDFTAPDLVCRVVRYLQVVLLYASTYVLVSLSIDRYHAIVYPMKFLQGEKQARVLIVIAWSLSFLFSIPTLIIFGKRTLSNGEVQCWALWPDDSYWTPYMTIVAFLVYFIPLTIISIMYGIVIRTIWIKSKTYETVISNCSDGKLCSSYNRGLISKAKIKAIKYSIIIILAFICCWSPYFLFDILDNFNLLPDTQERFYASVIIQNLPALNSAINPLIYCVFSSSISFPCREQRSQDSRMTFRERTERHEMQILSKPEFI
A number is an active result; 0 = inactive; ? = inconclusive; - = not tested or not shown; [ ] = another dose, or the depositor's remark. Unless noted, calls follow the shape of the dose curve; as a rule, active = well fitted curve in the direction sought with a large enough effect; inconclusive = small, poorly fitted or top-dose-only effect, or another doubt; inactive = no such curve, though single readings can be large; an effect the other way counts as inactive or inconclusive.

SMILES | ALDH1A1 block | IMPase inh | PNC inhibitor | HPGD inh | IMPase Li cell | NPSR antagonist
O=C(C1CCCN(S(=O)(=O)c2cnc[nH]2)C1)N(CCc1ccccc1)Cc1ccccc1 (stereo not given) | 11µM | 0 | 0 | 0 | 0 | 0
COc1nc(C)nc(C)c1Oc1ccc(Cl)cc1Cl | - | - | - | - | - | 0
O=C(c1ccc(CNS(=O)(=O)c2cccc(C(F)(F)F)c2)cc1)N1CCOCC1 | ? | ? | 0 | 14µM | 0 | 0
COc1ccc(N2C(=O)CC(N3CCCC4CCCCC43)C2=O)cc1 (stereo not given) | 8.9µM | 0 | 0 | 0 | 0 | 0
CC1(C)CC(=O)C2=C(C1)OC1=C(C(=O)CC(C)(C)C1)C2c1ccc(O)cc1O | 0.89µM | 0 | 0 | 3.2µM | 0 | 13µM
O=C1C2C3C=CC(C4CC34)C2C(=O)N1/N=C/c1ccc([N+](=O)[O-])o1 (stereo not given) | 3.2µM | - | - | - | 0 | 0
Cc1sc2nc(SC3CCOC3=O)n(Cc3ccccc3)c(=O)c2c1C (stereo not given) | 15.8µM | - | - | - | 0 | 0
COc1ccc(-c2nc3oc4cc(OC)ccc4c(=O)c3c(=O)n2Cc2ccco2)cc1 | ? | 0 | 0 | ? | ? | ?
CCOC(=O)C1CCN(C(=O)COc2ccc(S(=O)(=O)N3CCCC3)cc2C)CC1 | 18µM | - | - | - | 0 | 0
N#CC(C#N)=c1ccc2c(c1)NC1(CCCCC1)N=2 | 0 | ? | ? | 0 | 0 | 10µM
COc1ccc(CNc2ccc(Br)cc2)cc1 | 0 | - | - | - | 0 | 0
CCC1=NN2C(=N)/C(=C\c3cccn3-c3cccc(Cl)c3)C(=O)N=C2S1 | 1.8µM | - | - | - | 0 | 0
CCOC(=O)c1c(NC(=O)COC)sc(C(C)=O)c1C | 0 | 0 | 0 | ? | 0 | 0
CCOC(=O)c1c(NC(=S)NC(=O)c2ccc(Cn3cc(Cl)cn3)o2)sc2c1CCC(C)C2 (stereo not given) | 0 | 0 | ? | 0 | 0 | 0
O=C(CSc1ccc(-c2ccco2)nn1)NCc1ccccc1 | ? | 0 | 0 | ? | 0 | 0
Cc1cc(Nc2ccc(Cl)cc2)n(-c2cccc(Cl)c2)n1 | 0 | 0 | 0 | 0 | 0 | ?
COc1ccc2c(=O)c3c(=O)n(Cc4ccco4)c(-c4ccco4)nc3oc2c1 | ? | 0 | 0 | 22.4µM | 0 | 0
COc1ccccc1Nc1ccc(N)cc1 | 28µM | - | - | - | 0 | 0
CC(=O)C(Sc1nn(C)c(=S)s1)C(=O)Nc1ccccc1 (stereo not given) | 4.5µM | 0 | 0 | ? | 0 | 0
CCCCSC1=N/C(=C/c2ccsc2)C(=O)N1c1ccccc1 | ? | - | 0 | 0 | 0 | 0
C=C1C[C@@]23C[C@]1(O)CC[C@@H]2[C@]12C=C[C@@H](O)[C@](C)(C(=O)O1)[C@H]2[C@H]3C(=O)O | 0 | 0 | - | 0 | 0 | -
O=C(O)CC/C(=N/NC(=O)c1cn(-c2ccccc2)nc1-c1ccccc1)C(=O)O | 4.47µM | - | 0 | 0 | 0 | 0
Oc1oc(-c2ccccc2)nc1C=Nc1ccccc1 | ? | 0 | 0 | 0 | 0 | 0
COc1cc([C@@H]2[C@H]3CN(C)CC=C3C(C#N)=C(N)C2(C#N)C#N)cc2c1OCO2 | 0 | 0 | -99 | 0 | 0 | 0
COC(=O)c1ccc(C2C(C(=O)c3cc4ccccc4o3)=C(O)C(=O)N2CCCN(C)C)cc1 (stereo not given) | ? | 0 | ? | 0 | ? | 0
SMILES | ALDH1A1 block | IMPase inh | PNC inhibitor | HPGD inh | IMPase Li cell | NPSR antagonist
COc1ccc2oc(=O)c(C(=O)C[n+]3cccc(C)c3)cc2c1 | 14.1µM | - | - | - | 0 | 0
O=C(O)CC12CC3CC(C1)CC(n1ncc(NCC4CCCO4)c(Cl)c1=O)(C3)C2 (stereo not given) | 25µM | - | - | - | - | 0
C=C(C)CN=C1NN=C(c2cc(C)n(-c3ccc(C)cc3)c2C)CS1 | 13µM | - | 0 | 0 | 0 | 0
CC(=O)Nc1nonc1-c1nc2ccccc2n1Cc1nnc(C)o1 | ? | 0 | -87.3 | ? | 0 | 0
O=C(Cn1cc([N+](=O)[O-])cn1)Nc1ccn(Cc2c(F)c(F)cc(F)c2F)n1 | 0 | 0 | ? | 0 | 0 | 0
CC(=O)/C=C1/C(=O)Nc2ccccc21 | 3.2µM | - | - | - | 0 | 0
COc1ccccc1C(=O)COC(=O)c1ccc(N(C)C)cc1 | ? | - | - | - | 0 | 0
Cc1ccc(NC(=O)NC(=O)COc2ccc(Cl)cc2Cl)c(C)c1 | 0 | 0 | ? | 0 | 0 | ?
O=C(c1ccc(NC(=S)NCc2ccco2)cc1)N1CCCCC1 | 22µM | - | - | - | 0 | 0
Nc1nc(N2CCN(c3cccc(Cl)c3)CC2)n[nH]1 | 0 | - | - | - | 0 | 0
O=C(CSc1nnc(SCc2ccccc2)s1)N/N=C/C=C/c1ccccc1[N+](=O)[O-] | 0 | - | ? | 0 | 0 | 0
CCN(CC)S(=O)(=O)c1ccc(N2CCCCC2)c(NC(=O)c2ccncc2)c1 | 11.2µM | - | - | - | 0 | 0
COc1ccc(N(CN2C(=O)c3ccccc3C2=O)C(=O)C(C)C)cc1 | 11.2µM | 0 | ? | 0 | 0 | 0
CCCCOc1ccc(C(NC(=O)OCC)NC(=O)OCC)cc1 | 0 | - | 0 | 0 | 0 | 0
COc1ccc(N(CC(=O)Nc2ccc(C)cn2)S(=O)(=O)c2c(C)noc2C)cc1 | 0 | 0 | -80 | 0 | 0 | 0
CC1(C)Cc2c(c(-c3ccco3)[nH]c(=O)c2C#N)CS1 | 5.62µM | 0 | 0 | 14.1µM | 0 | 0
O=C1c2ccccc2C(O)(O)[C@@]1(O)[C@]1(O)C(=O)c2ccccc2C1(O)O | 0.251µM | - | - | 0 | 0 | -
COc1cc(/C=N/S(=O)(=O)CCc2ccccc2)ccc1O | 28.2µM | 0 | 0 | 0 | 0 | 0
O=C(COC(=O)Cc1cccs1)Nc1ccccc1Cl | 0 | - | - | - | 0 | 0
CCn1c(SCc2ccc(Cl)cc2)nc2nc3c(cc2c1=O)CCCC3 | 12.6µM | - | 0 | 0 | 0 | 0
O=C(COC(=O)c1ccccc1N1C(=O)C2C3CCC(C3)C2C1=O)c1ccccc1 (stereo not given) | 0 | - | 0 | 0 | 0 | 0
CNc1nc(-c2ccc3c(c2)CCN3S(=O)(=O)c2ccccc2)c(C)s1 | 8.91µM | - | - | - | 0 | 0
O=C(Oc1cncc(Cl)c1)c1ccco1 | 0 | ? | -80.6 | 0 | 0 | 0
COc1cc(C)c(CNc2cccc(C)c2)cc1C | 14.1µM | 0 | ? | 0 | 0 | 0
O=C(NC(NC(=S)Nc1ccccc1)C(Cl)(Cl)Cl)c1cccc(Cl)c1 (stereo not given) | ? | 0 | 0 | 0 | 0 | 13µM
SMILES | ALDH1A1 block | IMPase inh | PNC inhibitor | HPGD inh | IMPase Li cell | NPSR antagonist
COCCCn1c2nc3ccccc3nc2c2c(=O)n(-c3ccccc3OC)c(C)nc21 | 0 | 0 | -100 | ? | 0 | 0
O=[N+]([O-])/C(C(Cl)=C(Cl)Cl)=C(/NC1CC1)Sc1ccccc1 | 17.8µM | - | - | - | 0 | 0
CC(=O)OCC1OC(C#Cc2ccc(Cl)cc2)C=CC1OC(C)=O (stereo not given) | 0[13.5 µM] | - | - | - | - | -
CN(C)S(=O)(=O)c1cccc(NC(=O)COC(=O)/C=C/c2ccc(Br)o2)c1 | 8.91µM | - | - | - | - | 0
COc1ccc(NC(=O)CN2CCN(CC(=O)Nc3ccc4c(c3)OCO4)CC2)cc1 | 6.3µM | 0 | ? | 0 | 0 | 0
CSc1nnc(-c2ccccc2)o1 | 0 | 0 | 0 | ? | 0 | 0

Screening data: PubChem BioAssay, National Center for Advancing Translational Sciences (NCATS)
